This note sets out measurements from PubChem BioAssay (NCATS).

Experiment [1] in a line: Primary qHTS for inhibitors of SARS-S pseudo-typed particle cell entry (AID 1479145). For activity change, negative = inhibition: % is set by controls: 0 for no effect and ±100 for the full control effect. Note: nearly all actives have a fitted effect of over 45% in size. As to conditions: outcome: dose series up to 57.1 µM unless noted.
Experiment [2] in a line: Primary qHTS for Huh7 cytotoxicity: counterscreen for inhibitors of MERS-S pseudotyped particle cell entry (AID 1479147). For activity change, negative = cytotoxicity: % is set by controls: 0 for no effect and ±100 for the full control effect. The note with it: outcome: dose series up to 57.1 µM unless noted.
A short description of experiment [3]: Primary qHTS for inhibitors of MERS-S pseudo-typed particle cell entry (AID 1479149). For activity change, negative = inhibition: % is set by controls: 0 for no effect and ±100 for the full control effect. Note: nearly all actives have a fitted effect of over 60% in size. As to conditions: outcome: dose series up to 57.1 µM unless noted.
A short description of experiment [4]: Primary qHTS for Vero E6 cytotoxicity: counterscreen for inhibitors of SARS-S pseudo-typed particle cell entry (AID 1479150). The note with it: outcome: dose series up to 57.1 µM unless noted.
A short description of experiment [5]: Confirmatory qHTS to identify inhibitors of SARS-CoV-2 cell entry (AID 1645844). Note: nearly all actives have a fitted effect of over 45% in size. Note: potency is the fitted concentration of half-maximal effect. An outline of the steps: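 Luminescence from a luciferase reporter, read 48 hr after pseudotyped-particle addition, gives entry signal, normalised to spike-bearing PP wells and bald PP lacking fusion protein wells. Cells are Expi293F stably expressing human ACE2, compound-pretreated 1 hr.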

Experiment [6] in a line: Cytotoxicity counterscreen for inhibitors of SARS-CoV-2 cell entry (AID 1645845). For activity change, negative = cytotoxicity: % is set by controls: 0 for no effect and ±100 for the full control effect. Note: nearly all actives have a fitted effect of over 50% in size. The note with it: outcome: dose series up to 57.1 µM unless noted. An outline of the steps: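 48 h compound treatment (after 1 h preincubation), HEK293-ACE2 cells, 37 C/5% CO2; ATP luminescence endpoint; normalized to cell wells and media blanks.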
The nature of experiment [7]: Primary qHTS to identify inhibitors of SARS-CoV-2 cell entry (AID 1645846). Note: nearly all actives have a fitted effect of over 45% in size. The note with it: SARS-CoV-2 pseudovirus cell entry assay, luminescence. In outline: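 Using luciferase-reporting pseudoviruses carrying Wuhan-Hu-1 spike, the screen tracks entry into stably ACE2-expressing cells over 48 hr. Activity is expressed relative to spike particles versus particles lacking any fusion protein.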

Experiment [8] in a line: VSVG counterscreen qHTS to identify inhibitors of SARS-CoV-2 cell entry (AID 1645847). Note: nearly all actives have a fitted effect of over 65% in size. Note: potency is the fitted concentration of half-maximal effect. In outline: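 Entry of VSV-G pseudotyped particles into human ACE2-expressing HEK293 cells was measured by luciferase luminescence 48 h after infection, with compound added 1 h beforehand.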
Experiment [9] deals with Glutathione peroxidase 1 (Homo sapiens) (UniProt P07203). The experiment is described as follows: Primary qHTS Assay for Inhibitors of Recombinant Selenoprotein Glutathione Peroxidase 1 (GPX1) (AID 1845191; active = well fitted curve in the direction sought with a large enough effect; an effect the other way counts as inactive or inconclusive; note: % is set by controls: 0 for no effect and ±100 for the full control effect; nearly all actives have a fitted effect of over 65% in size). An outline of the steps:
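10 nM GPX1 + cpd, 30 min RT; start w/ 1 mM GSH, 0.5 mM cumene hydroperoxide, 0.5 mM NADPH, 100 nM GR, 0.01% BSA; buffer 50 mM Tris-HCl pH 7.5, 2 mM EDTA, 150 mM NaCl; Fl 340/450, 0 & 15 min.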

Experiment [10] concerns the target Cytochrome P450 2D6 (Homo sapiens) (UniProt P10635). In words: Cytochrome P450 family 2 subfamily D member 6 (CYP2D6) small molecule antagonists: luciferase biochemical (cell-free) qHTS assay (AID 1645840; active = well fitted curve in the direction sought with a large enough effect in the repeat runs; an effect the other way counts as inactive or inconclusive; note: % is set by controls: 0 for no effect and ±100 for the full control effect; nearly all actives have a fitted effect of over 55% in size). In outline:
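P450-Glo luminescent screen: recombinant CYP2D6 enzyme–proluciferin substrate mix preincubated with compound 10 min at room temperature, then NADPH regeneration added for 1 h at room temperature. Detection reagent added for 20 min; luciferin light read as relative luminescence units.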

The target of experiment [11] is Cytochrome P450 2C9 (Homo sapiens) (UniProt P11712). In words: Cytochrome P450 family 2 subfamily C member 9 (CYP2C9) small molecule antagonists: luciferase biochemical (cell-free) qHTS assay (AID 1645842; active = well fitted curve in the direction sought with a large enough effect in the repeat runs; an effect the other way counts as inactive or inconclusive; note: potency is the fitted concentration of half-maximal effect; nearly all actives have a fitted effect of over 55% in size). An outline of the steps: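 Luminescence, after 20 min with luciferin detection reagent, reflected CYP2C9 turnover during a 1 h NADPH-driven reaction at 37C. Enzyme-substrate mix contained 0.4% bovine serum albumin and was preincubated with compound 10 min at room temperature.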

[12] abbreviates: activity change, negative = inhibition: at 57.1 µM (top of the series) unless noted, outcome: at 57.1 µM (top of the series) unless noted.

Inconclusive results are not listed. The source made the active and inactive calls. Unless noted, calls come from the whole dose curve. Square brackets hold non-standard residues; d marks the D form. Peptide text beside a SMILES is read from it. ξ: configuration not given here. d(hArg(Et2)) = CCN=C(NCC)NCCCC[C@@H](N)C(=O)O; hArg(Et2) = CCN=C(NCC)NCCCC[C@H](N)C(=O)O; Phe(4-Cl) = N[C@@H](Cc1ccc(Cl)cc1)C(=O)O; ξ2Nal = NC(Cc1ccc2ccccc2c1)C(=O)O; 3Pal = N[C@@H](Cc1cccnc1)C(=O)O; ξP = O=C(O)C1CCCN1

Cytochrome P450 2C9 (Homo sapiens), sequence (P11712 whole entry, looked up): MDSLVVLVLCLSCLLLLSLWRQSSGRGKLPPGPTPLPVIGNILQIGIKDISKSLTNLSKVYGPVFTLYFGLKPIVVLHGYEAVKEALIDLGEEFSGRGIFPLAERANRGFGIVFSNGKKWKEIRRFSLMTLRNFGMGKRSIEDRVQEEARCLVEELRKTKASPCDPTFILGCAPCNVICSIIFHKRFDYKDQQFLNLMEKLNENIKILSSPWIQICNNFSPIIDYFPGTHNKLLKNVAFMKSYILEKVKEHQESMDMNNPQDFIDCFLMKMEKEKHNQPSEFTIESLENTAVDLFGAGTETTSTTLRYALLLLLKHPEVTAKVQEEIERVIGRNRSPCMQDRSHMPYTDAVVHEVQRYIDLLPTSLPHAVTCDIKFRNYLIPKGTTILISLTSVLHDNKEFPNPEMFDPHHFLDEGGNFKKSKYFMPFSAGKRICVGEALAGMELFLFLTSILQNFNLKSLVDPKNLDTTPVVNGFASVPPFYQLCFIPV
Cytochrome P450 2D6 (Homo sapiens), sequence (P10635 whole entry, looked up): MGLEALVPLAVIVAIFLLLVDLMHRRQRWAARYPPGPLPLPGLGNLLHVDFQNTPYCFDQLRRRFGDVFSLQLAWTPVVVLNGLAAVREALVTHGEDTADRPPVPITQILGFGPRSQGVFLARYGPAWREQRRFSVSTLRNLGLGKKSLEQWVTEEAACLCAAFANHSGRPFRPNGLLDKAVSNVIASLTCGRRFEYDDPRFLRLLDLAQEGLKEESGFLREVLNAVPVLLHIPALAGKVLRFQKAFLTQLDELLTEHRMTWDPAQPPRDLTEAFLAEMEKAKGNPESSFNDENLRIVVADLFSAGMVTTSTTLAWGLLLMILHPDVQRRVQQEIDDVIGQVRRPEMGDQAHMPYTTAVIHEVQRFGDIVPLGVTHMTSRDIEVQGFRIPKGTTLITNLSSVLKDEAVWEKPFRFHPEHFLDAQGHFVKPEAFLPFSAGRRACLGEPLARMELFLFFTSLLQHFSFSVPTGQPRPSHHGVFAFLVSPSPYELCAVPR
Glutathione peroxidase 1 (Homo sapiens), sequence (P07203 whole entry, looked up): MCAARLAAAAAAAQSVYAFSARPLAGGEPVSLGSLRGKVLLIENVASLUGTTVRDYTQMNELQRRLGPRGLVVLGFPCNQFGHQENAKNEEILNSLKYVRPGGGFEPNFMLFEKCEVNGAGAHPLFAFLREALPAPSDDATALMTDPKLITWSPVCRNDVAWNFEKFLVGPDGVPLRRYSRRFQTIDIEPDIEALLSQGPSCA

Turning to `CCCCCCCCCCCCCCCCCCCCCC(=O)Nc1ccn([C@@H]2O[C@H](CO)[C@@H](O)[C@@H]2O)c(=O)n1`, the Potency result in experiment [1], in [2], in experiment [3], in experiment [4], in experiment [5] and in experiment [6] was “inactive” throughout. In addition, in experiment [8], the Potency entry was “inactive”. For the same molecule, in [7] (setting [12]), the activity change, negative = inhibition was -93.7% [at 27.1 µM].

In the case of `CC(C)[C@H]1CC[C@H](C)C[C@H]1O`, the Potency entry in [1], in experiment [2], in experiment [3], in [4] and in [6] was “inactive” each time.

In the case of `C=C1C[C@@H]2CC[C@@]34C[C@H]5O[C@H]6[C@@H](O3)[C@H]3O[C@H](CC[C@@H]3O[C@H]6[C@H]5O4)CC(=O)C[C@@H]3[C@@H](OC)[C@@H](C[C@H](O)CN)O[C@H]3C[C@H]3O[C@@H](CC[C@@H]1O2)C[C@@H](C)C3=C`, the Potency result in [1], in experiment [2], in [3], in experiment [4] and in experiment [6] was “inactive” throughout. For the same molecule, the Potency was 221 nM (active) in experiment [5] and 111 nM (active) in [8]. Moreover, the activity change, negative = inhibition is -91.9% in experiment [7] (at 11.3 µM (top of the series)) and -84.4% in experiment [7] (at 57.1 µM (top of the series)).

Turning to `CO[C@@H]1[C@H](C)OC(O[C@H]2CC(Oc3cc4cc5c(c(O)c4c(O)c3C)C(=O)[C@@H](OC3C[C@@H](OC4C[C@H](OC6C[C@](C)(O)[C@@H](OC(C)=O)[C@H](C)O6)[C@@H](O)[C@H](C)O4)[C@H](O)[C@@H](C)O3)[C@H]([C@@H](OC)C(=O)[C@@H](O)[C@H](C)O)C5)O[C@@H](C)[C@H]2OC(C)=O)C[C@@H]1O` (some centres not stated), the Potency entry in [1], in [2], in experiment [3], in experiment [4] and in experiment [9] was “inactive” throughout. Moreover, the Potency was 21.5 nM (active) in experiment [5] and 48.2 nM (active) in experiment [8].

With `C[C@]12C[C@@H]3S[C@H]3C[C@@H]1CC[C@H]1[C@H]3CC[C@@H](O)[C@@]3(C)CC[C@@H]12`, the Potency result in experiment [1], in [2], in experiment [3], in [4], in experiment [10] and in experiment [7] (setting [12]) was “inactive” in each case. Also, in experiment [11], the Potency is 107 nM (active).

As for `CN(C)CC(=O)O`, the Potency result in [1], in experiment [2], in experiment [3], in experiment [4] and in [6] was “inactive” in each case.

For `CN[C@@H]1[C@H](O[C@H]2[C@H](O[C@@H]3[C@@H](O)[C@H](O)[C@@H](N=C(N)N)[C@H](O)[C@H]3N=C(N)N)O[C@@H](C)[C@]2(O)C=O)O[C@@H](CO)[C@H](O)[C@H]1O`, in [1], the activity change, negative = inhibition was -20.2% [at 11.4 µM] (inactive). Besides, the activity change, negative = cytotoxicity in experiment [2] is -3.3% [at 11.4 µM] (inactive); in [4] it was -2.76% [at 11.4 µM] (inactive). Moreover, the outcome in experiment [3] was “inactive [at 11.4 µM]”. The Potency result in experiment [6] is “inactive”.

Turning to `O=C(OC1C[C@@H]2CC3C[C@@H](C1)N2CC3=O)c1c[nH]c2ccccc12` (some centres not stated), the Potency result in experiment [1], in [2], in [3], in experiment [4] and in experiment [6] was “inactive” each time.

For the molecule `COc1ccc(NC(=O)c2ccc(C(=N)N(C)C)cc2)c(C(=O)Nc2ccc(Cl)cn2)c1`, the Potency entry in experiment [1], in experiment [2], in experiment [3], in experiment [4] and in experiment [6] was “inactive” throughout.

On to `CCNC(=NCCCC[C@H](NC(=O)[C@H](CC(C)C)NC(=O)[C@@H](CCCCN=C(NCC)NCC)NC(=O)[C@@H](Cc1ccc(O)cc1)NC(=O)[C@@H](CO)NC(=O)[C@H](Cc1cccnc1)NC(=O)[C@H](Cc1ccc(Cl)cc1)NC(=O)C(Cc1ccc2ccccc2c1)NC(C)=O)C(=O)N1CCCC1C(=O)N[C@H](C)C(N)=O)NCC` (some centres not stated) (Ac-[ξ2Nal][Phe(4-Cl)][3Pal][dS][dY][d(hArg(Et2))]L[hArg(Et2)][ξP][dA]-NH2), for which the Potency result in [1], in [2], in experiment [3] and in experiment [4] was “inactive” throughout. For the same molecule, the Potency in experiment [5] is 1210 nM (active); in experiment [8], 857 nM (active).
